We go through five molecules from PubChem BioAssay.

The subject of experiment [1] is PRMT1 (protein arginine N-methyltransferase 1). Description: PRMT1 binders on small-molecule microarrays, primary screen, biochemical, small-molecule microarray, 635 nm fluorescence (AID 1088).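 Note: binding of Prmt1 protein to compounds spotted on small-molecule microarray slides.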 The note with it: small-molecule microarray binding, higher = more signal.
Experiment [2] can be described thus: yeast growth modulation, basal conditions, primary screen, YJM789 clinical isolate, OD600, 24 h (AID 1089).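 Note: growth of clinical yeast isolate S. cerevisiae YJM 789 seeded 1000 cells per well; test concentration not given here.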 Particulars: S. cerevisiae YJM789 growth, higher = more signal, called active from +8 up or from −8 down.
The nature of experiment [3]: fission yeast growth modulation, primary screen, strain 972, OD600, 24 h, no modulator (AID 1090).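 Note: basal condition with compound alone and no growth modifier present; test concentration not given here.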 Particulars: S. pombe 972 growth, higher = more signal, called active from +8 up or from −8 down.
Experiment [4] in a line: S. cerevisiae growth modulation with rapamycin, primary screen, strain BY4716, OD600, 96 h (AID 1091). Note: test concentration not given here. Particulars: higher = more signal, called active from +8 up or from −8 down.
The target of experiment [5] is Torsin-1A-interacting protein 2 (Homo sapiens) (UniProt Q8NFQ8). Description: LULL1 binders on small-molecule microarray, primary screen, cell lysate, human LULL1 lysate, 635/667 nm fluorescence (AID 1092).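 Note: probe is lysate of COS7 cells overexpressing human LULL1; score merges per-feature 667 nm fluorescence with signal-to-noise.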 Particulars: hLULL1 lysate binding, 635 nm fluorescence, higher = more signal.
The nature of experiment [6]: E. coli growth modulation, two-sided OD650, primary screen, E. coli filamentation project, strain DRC41, 24 h (AID 1093).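 Note: MC1000 strain lacking acrAB efflux and sulA so SOS filamentation is blocked; test concentration not given here.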 The note with it: OD650, 24 h, higher = more signal, called active from +8 up or from −8 down.
Experiment [7] can be described thus: small-molecule microarray binders of probe aLefty2, primary screen, biochemical, biotinylated probe, 635/667 nm fluorescence (AID 1094).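 Note: score merges spot fluorescence near 667 nm with spot signal-to-noise ratio.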 Particulars: higher = more signal.
Experiment [8] concerns Noggin (protein binding on small-molecule microarray). As to the kind of experiment: Noggin binders on small-molecule microarray, primary screen, biochemical, 635/667 nm fluorescence (AID 1095).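 Note: score merges 667 nm feature fluorescence with signal to noise over triplicate slides.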 Particulars: 635 nm fluorescence, higher = more signal.
The target in experiment [9] is Neurogenic locus notch homolog protein 3 (Homo sapiens) (UniProt Q9UM47). As to the kind of experiment: NOTCH3 binders on small-molecule microarray, primary screen, biochemical, 635/667 nm fluorescence (AID 1096). Particulars: NOTCH3 binding, 635 nm fluorescence, higher = more signal.
Experiment [10] is described as follows: small-molecule microarray binders of probe aEGFR, primary screen, biochemical, biotinylated probe, 635/667 nm fluorescence (AID 1097).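 Note: probe is a biotinylated anti-EGFR antibody binding compounds printed on slides; score combines fluorescence near 667 nm and signal to noise of each spot.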 Particulars: higher = more signal.
Experiment [11] deals with Plasmodium falciparum Sir2 (PF13_0152, Sir2A). As to the kind of experiment: pfSir2 binders on small-molecule microarrays, primary screen, biochemical, small-molecule microarray, 635 nm fluorescence (AID 1098).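 Note: score merges spot fluorescence intensity with its signal-to-noise ratio.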 The note with it: small-molecule microarray binding, fluorescence 635 nm; higher = more signal.
Experiment [12] in a line: small-molecule microarray binders of probe aDKK1, primary screen, biochemical, biotinylated probe, 635/667 nm fluorescence (AID 1099).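 Note: score merges 667nm spot fluorescence with signal to noise across triplicate slides; reference of the scale not given here.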 Particulars: higher = more signal.
A short description of experiment [13]: small-molecule microarray binders of probe aCHRDL2, primary screen, biochemical, biotinylated probe, 635/667 nm fluorescence (AID 1100). Particulars: higher = more signal.
Experiment [14] can be described thus: splicing luciferase reporter signal modulators, primary screen, spliceosome inhibition project, cell-based, HEK293, splice +/- reporter (AID 1101).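 Note: HEK293 cells carrying a splicing-competent luciferase reporter gene; test concentration not given here.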 Particulars: luminescence, 24 h, higher = more signal, called active from +8 up or from −8 down. In general terms: A reporter such as luciferase makes a cellular process visible.
Experiment [15] has as its target Fibroblast growth factor 10 (Homo sapiens) (UniProt O15520). As to the kind of experiment: FGF10 binders on small-molecule microarrays, primary screen, biochemical, small-molecule microarray, 635 nm fluorescence (AID 1102). The note with it: FGF10 binding, fluorescence 635 nm, higher = more signal.
Experiment [16] concerns glycogen synthase kinase-3 (GSK3A per assay name; protocol says GSK3B). Description: GSK3 binders on small-molecule microarrays, primary screen, biochemical, small-molecule microarray, 635 nm fluorescence, GSK3A (AID 1103). Note: the record names both GSK3A and GSK3B. The note with it: small-molecule microarray binding, fluorescence 635 nm; higher = more signal.
Experiment [17] concerns the target Epidermal growth factor receptor (Homo sapiens) (UniProt P00533). As to the kind of experiment: EGFR binders on small-molecule microarrays, primary screen, biochemical, small-molecule microarray, 635 nm fluorescence (AID 1104).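 Note: score merges 667 nm emission intensity with spot signal to noise over triplicate slides.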 Particulars: EGFR binding, higher = more signal.
Experiment [18] addresses Follistatin-related protein 3 (Homo sapiens) (UniProt O95633). As to the kind of experiment: FSTL3 binders on small-molecule microarrays, primary screen, biochemical, small-molecule microarray, 635 nm fluorescence (AID 1105).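 Note: score merges emission near 667 nm and signal to noise per printed spot across three slides.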 The note with it: FSTL3 binding, higher = more signal.
Experiment [19] concerns the target Dickkopf-related protein 1 (Homo sapiens) (UniProt O94907). As to the kind of experiment: DKK1 binders on small-molecule microarrays, primary screen, biochemical, small-molecule microarray, 635 nm fluorescence scan (AID 1106).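 Note: score merges emission near 667 nm with signal to noise over three replicate slides.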 Particulars: DKK1 binding, higher = more signal.
In experiment [20] the test system is Inhibin beta A chain (activin A). As to the kind of experiment: INHBA (activin A) binders on microarrays, primary screen, biochemical, small-molecule microarray, 635 nm fluorescence scan (AID 1107).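 Note: mouse activin A protein probed at 4.33 µg/mL on printed slides; score merges bound-protein fluorescence near 667 nm with spot signal-to-noise.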 The note with it: small-molecule microarray binding, higher = more signal.

Active and inactive are the calls of the source.

Follistatin-related protein 3 (Homo sapiens), sequence (O95633 whole entry, looked up): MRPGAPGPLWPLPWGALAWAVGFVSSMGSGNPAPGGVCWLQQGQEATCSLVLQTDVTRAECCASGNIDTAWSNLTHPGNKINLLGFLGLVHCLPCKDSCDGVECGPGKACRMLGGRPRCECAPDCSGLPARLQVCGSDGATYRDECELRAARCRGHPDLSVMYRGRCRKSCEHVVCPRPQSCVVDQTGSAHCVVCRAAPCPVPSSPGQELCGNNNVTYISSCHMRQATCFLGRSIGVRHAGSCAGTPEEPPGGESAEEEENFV
Neurogenic locus notch homolog protein 3 (Homo sapiens), sequence (Q9UM47 whole entry, looked up): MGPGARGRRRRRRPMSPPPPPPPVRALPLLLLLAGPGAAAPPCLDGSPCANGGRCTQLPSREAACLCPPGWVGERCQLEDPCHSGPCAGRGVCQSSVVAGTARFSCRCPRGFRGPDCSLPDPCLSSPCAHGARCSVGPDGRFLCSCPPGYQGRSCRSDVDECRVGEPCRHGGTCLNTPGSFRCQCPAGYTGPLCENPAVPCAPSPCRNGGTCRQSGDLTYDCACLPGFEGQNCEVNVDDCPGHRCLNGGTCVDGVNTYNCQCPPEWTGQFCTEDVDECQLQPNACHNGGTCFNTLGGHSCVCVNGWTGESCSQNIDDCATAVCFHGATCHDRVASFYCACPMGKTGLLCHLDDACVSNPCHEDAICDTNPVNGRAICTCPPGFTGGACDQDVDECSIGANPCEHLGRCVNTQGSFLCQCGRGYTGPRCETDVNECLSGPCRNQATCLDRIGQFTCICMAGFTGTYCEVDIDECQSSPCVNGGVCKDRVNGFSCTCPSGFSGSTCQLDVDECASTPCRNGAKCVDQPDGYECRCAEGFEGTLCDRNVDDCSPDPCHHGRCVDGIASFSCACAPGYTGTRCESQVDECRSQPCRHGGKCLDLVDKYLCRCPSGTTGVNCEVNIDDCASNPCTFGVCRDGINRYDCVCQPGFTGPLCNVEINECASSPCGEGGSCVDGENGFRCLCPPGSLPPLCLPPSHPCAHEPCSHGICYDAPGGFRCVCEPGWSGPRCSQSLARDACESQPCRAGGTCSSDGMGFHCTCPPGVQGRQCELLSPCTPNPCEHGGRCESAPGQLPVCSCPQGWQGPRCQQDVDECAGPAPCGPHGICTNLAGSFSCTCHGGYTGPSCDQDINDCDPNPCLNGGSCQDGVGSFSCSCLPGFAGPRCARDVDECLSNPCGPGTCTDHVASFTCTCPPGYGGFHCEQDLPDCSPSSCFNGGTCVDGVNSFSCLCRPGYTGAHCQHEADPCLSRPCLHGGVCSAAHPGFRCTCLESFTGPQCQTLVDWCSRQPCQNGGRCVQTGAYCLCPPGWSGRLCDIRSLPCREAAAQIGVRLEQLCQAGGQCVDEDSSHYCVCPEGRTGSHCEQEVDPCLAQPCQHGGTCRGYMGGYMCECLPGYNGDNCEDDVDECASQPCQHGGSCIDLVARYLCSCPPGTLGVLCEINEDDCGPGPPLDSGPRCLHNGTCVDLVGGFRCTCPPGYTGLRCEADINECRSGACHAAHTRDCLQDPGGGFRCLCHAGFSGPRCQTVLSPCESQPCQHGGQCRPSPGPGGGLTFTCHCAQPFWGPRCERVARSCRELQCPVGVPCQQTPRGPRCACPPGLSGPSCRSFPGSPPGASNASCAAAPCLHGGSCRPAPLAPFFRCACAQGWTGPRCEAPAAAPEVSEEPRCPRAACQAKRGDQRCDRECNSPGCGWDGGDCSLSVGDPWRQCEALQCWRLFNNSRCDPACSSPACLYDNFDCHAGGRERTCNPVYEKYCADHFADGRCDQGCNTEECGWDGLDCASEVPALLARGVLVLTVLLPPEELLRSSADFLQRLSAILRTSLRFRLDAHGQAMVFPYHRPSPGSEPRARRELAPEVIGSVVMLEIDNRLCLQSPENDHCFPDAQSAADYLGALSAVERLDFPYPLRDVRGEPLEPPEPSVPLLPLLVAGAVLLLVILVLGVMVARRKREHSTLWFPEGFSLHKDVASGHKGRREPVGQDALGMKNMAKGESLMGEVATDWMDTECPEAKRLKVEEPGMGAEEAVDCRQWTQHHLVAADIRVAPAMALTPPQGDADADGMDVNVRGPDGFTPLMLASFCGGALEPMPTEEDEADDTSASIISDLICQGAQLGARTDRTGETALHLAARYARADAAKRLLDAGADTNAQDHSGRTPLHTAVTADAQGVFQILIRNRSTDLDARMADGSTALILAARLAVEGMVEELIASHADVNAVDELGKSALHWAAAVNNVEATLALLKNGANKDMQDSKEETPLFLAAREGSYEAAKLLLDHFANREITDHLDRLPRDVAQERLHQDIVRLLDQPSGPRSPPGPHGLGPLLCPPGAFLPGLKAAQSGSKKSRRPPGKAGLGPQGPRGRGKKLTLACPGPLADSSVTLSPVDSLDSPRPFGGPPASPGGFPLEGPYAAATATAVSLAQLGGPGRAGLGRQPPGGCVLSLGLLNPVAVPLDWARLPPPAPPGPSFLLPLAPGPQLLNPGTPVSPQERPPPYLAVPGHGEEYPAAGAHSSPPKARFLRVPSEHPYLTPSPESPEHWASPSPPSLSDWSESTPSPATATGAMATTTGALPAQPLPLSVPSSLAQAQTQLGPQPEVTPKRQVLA
Torsin-1A-interacting protein 2 (Homo sapiens), sequence (Q8NFQ8 whole entry, looked up): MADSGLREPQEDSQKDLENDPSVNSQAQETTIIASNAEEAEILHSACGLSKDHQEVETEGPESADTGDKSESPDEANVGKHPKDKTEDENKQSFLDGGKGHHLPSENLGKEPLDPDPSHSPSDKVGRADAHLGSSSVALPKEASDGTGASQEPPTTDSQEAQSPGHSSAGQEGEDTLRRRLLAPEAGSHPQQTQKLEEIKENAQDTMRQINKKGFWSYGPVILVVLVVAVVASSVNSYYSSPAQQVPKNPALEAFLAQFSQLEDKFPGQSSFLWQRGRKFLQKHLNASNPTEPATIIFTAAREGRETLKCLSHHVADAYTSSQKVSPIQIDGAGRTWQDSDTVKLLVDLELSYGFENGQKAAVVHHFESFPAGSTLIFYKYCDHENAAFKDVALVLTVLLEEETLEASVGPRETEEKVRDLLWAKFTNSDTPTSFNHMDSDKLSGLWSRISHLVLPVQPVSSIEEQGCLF
Dickkopf-related protein 1 (Homo sapiens), sequence (O94907 whole entry, looked up): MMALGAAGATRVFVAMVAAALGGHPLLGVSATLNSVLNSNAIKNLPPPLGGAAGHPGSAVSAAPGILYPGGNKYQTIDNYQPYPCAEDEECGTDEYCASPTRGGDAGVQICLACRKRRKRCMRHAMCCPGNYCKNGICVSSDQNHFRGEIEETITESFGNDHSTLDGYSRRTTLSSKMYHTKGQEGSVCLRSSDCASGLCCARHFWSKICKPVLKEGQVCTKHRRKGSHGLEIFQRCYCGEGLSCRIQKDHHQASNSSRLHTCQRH
Epidermal growth factor receptor (Homo sapiens), sequence (P00533 whole entry, looked up): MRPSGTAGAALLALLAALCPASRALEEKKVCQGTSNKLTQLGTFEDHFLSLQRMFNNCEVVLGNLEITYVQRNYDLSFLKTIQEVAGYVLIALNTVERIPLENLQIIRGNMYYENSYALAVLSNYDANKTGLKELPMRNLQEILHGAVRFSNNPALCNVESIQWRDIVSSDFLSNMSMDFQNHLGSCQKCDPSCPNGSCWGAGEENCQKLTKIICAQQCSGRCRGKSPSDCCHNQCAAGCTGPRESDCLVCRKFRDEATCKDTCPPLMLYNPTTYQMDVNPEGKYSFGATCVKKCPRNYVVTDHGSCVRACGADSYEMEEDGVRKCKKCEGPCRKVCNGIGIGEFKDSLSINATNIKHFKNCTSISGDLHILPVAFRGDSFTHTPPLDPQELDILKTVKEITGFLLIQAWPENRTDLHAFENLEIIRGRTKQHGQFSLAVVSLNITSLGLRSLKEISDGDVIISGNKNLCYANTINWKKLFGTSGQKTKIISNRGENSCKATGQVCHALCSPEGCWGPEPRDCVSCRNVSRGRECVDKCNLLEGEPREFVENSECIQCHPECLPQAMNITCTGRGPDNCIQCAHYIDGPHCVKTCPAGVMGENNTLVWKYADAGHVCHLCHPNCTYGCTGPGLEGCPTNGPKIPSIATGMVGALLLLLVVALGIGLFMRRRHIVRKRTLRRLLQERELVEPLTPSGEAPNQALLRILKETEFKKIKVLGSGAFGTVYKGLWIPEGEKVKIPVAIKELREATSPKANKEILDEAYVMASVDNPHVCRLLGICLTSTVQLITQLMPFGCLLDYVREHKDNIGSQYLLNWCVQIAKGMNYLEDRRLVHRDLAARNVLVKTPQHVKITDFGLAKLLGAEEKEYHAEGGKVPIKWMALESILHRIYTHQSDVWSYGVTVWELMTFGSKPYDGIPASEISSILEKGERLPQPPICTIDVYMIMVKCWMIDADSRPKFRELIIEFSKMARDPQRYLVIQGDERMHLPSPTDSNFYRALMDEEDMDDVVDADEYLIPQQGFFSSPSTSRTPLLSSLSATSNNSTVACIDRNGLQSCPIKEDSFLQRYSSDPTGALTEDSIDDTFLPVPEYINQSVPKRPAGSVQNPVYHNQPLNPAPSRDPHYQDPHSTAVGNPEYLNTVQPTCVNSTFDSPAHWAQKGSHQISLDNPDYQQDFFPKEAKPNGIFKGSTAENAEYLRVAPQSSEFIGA
Fibroblast growth factor 10 (Homo sapiens), sequence (O15520 whole entry, looked up): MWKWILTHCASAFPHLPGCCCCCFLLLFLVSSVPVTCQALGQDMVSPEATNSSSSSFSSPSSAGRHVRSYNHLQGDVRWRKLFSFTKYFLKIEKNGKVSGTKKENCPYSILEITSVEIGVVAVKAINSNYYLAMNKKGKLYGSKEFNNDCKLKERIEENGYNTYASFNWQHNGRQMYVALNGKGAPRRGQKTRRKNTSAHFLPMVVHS

For `C=CCC(OC(C)=O)[C@@H]1[C@@H](N(Cc2cccc3ccccc23)C(=O)c2cccc3ccccc23)c2cc(OCCCO)ccc2N1C(=O)Cc1ccc2ccccc2c1` (stereo not given in full), the composite z-score in experiment [1] was -0.254; in [5], -0.0809; in experiment [7], -0.193; in experiment [8] it was 0.0493; in experiment [9], 0.002; in [10], -0.0675. Besides, the composite z-score in experiment [11] is -0.181; in [12] it was -0.177; in experiment [13] it was 0.551; in experiment [15], -0.0715; in experiment [16], -0.0273; in experiment [17] it was -0.117. Moreover, the composite z-score in [18] was 0.246; in experiment [19], -0.394; in experiment [20], 1.48. Moreover, the z-score was -0.796 (inactive) in experiment [2]; 0.0827 (inactive) in experiment [3]; -1.45 (inactive) in experiment [4]; -0.225 (inactive) in experiment [6]; 0.341 (inactive) in [14].

Consider `NC(=O)[C@@]1(CCS(=O)(=O)c2ccccc2)COC(c2ccc(OCCCO)cc2)=N1`, for which the composite z-score is -0.617 in experiment [1]; 1.28 in experiment [5]; 0.158 in [7]; -0.0167 in experiment [8]; -0.57 in experiment [9]; -0.0826 in experiment [10]. Besides, the composite z-score is 1.35 in experiment [11]; 0.628 in [12]; 0.831 in experiment [13]; 0.19 in [15]; -0.123 in experiment [16]; -0.143 in [17]. In addition, the composite z-score in experiment [18] is -0.232; in [19] it was -0.526; in experiment [20], 1.21. In addition, the z-score in experiment [2] was -0.0133 (inactive); in experiment [3] it was -0.213 (inactive); in [4] it was 0.0084 (inactive); in experiment [6], 0.817 (inactive); in [14] it was 0.129 (inactive).

Turning to `COC(=O)C1(CC(C)C)C=C2C(=C(C(C)C)C(=O)C2C)CN1` (stereo not given), the composite z-score was -0.866 in experiment [1]; 0.412 in experiment [5]; -0.0289 in experiment [7]; -1.29 in experiment [8]; -0.877 in [9]; -0.103 in experiment [10]. The composite z-score in experiment [11] is -0.573; in [12], 0.834; in [13], 0.937; in [15] it was -0.296; in [16] it was -2; in experiment [17] it was -0.961. Moreover, the composite z-score in experiment [18] is -0.771; in [19] it was -0.871; in experiment [20], 1.34. In addition, the z-score in experiment [2] was -0.166 (inactive); in experiment [3], -0.0608 (inactive); in experiment [4], 1.08 (inactive); in experiment [6], -0.844 (inactive); in experiment [14], 1.97 (inactive).

Consider `[N-]=[N+]=NCc1ccccc1C[C@@]1(C(=O)O)N=C(c2ccc(OCCCO)cc2)O[C@@H]1c1ccccc1CN=[N+]=[N-]`, for which the composite z-score worked out at 1.28 in experiment [1]; 1.59 in experiment [5]; 0.0829 in experiment [7]; 0.34 in experiment [8]; 0.679 in experiment [9]; 0.0264 in experiment [10]. Also, the composite z-score was 0.705 in experiment [11]; 0.317 in experiment [12]; 0.779 in experiment [13]; 1.15 in [15]; 0.577 in [16]; -0.227 in experiment [17]. Further, the composite z-score in [18] turned out to be 0.814; in experiment [19], 0.31; in [20], 0.69. Moreover, the z-score in experiment [2] was -1.5 (inactive); in experiment [3], -3.13 (inactive); in [4], -1.55 (inactive); in experiment [6], 0.345 (inactive); in experiment [14], -0.806 (inactive).

In the case of `CN(C)CCCC[C@@H]1NC(=O)[C@@H]2C[C@H](C(=O)NCc3ccc(F)cc3)[C@H](c3ccc(O)cc3)N2C1=O`, the composite z-score worked out at 1.34 in experiment [1]; 2.72 in [5]; 0.164 in experiment [7]; 1.9 in experiment [8]; 0.968 in experiment [9]; 0.364 in [10]. The composite z-score is 1.56 in experiment [11]; -0.126 in experiment [12]; -0.0292 in experiment [13]; 1.47 in experiment [15]; 0.941 in experiment [16]; 0.176 in [17]. Also, the composite z-score in [18] was 0.0719; in [19], 0.2; in [20], -1.43. For the same molecule, the z-score in experiment [2] was 0.582 (inactive); in experiment [3], -1.4 (inactive); in [4] it was 0.0709 (inactive); in experiment [6], -0.585 (inactive); in experiment [14], 0.104 (inactive).
